Inconclusive results are not listed. A number with no mark means an inactive call. Calls of active or inactive are those of the source. The call rests on the fitted dose curve; in most records, active means well fitted activation curve with a large enough effect in the repeat runs; inconclusive means weak or mixed curves; inactive means flat fitted curve, though single readings scatter.
Assay: A CellTox Green Cytotoxicity Assay to monitor cytotoxicity in HEK293 cells - 24 hour (AID 1224875); further: nearly all actives have a fitted effect of over 45% in size
Conditions: CellTox Green fluorescence; series mostly up to 76.8 µM; activity change: at the top concentration
Excerpt: National Center for Advancing Translational Sciences [NCATS]
NIH Chemical Genomics Center [NCGC]
U.S. Environmental Protection Agency [EPA]
National Institutes of Environmental Health Sciences [NIEHS]
National Toxicology Program [NTP]
Cell-based models are critical for drug discovery. Determining the natural cytotoxic effects resulting from test compounds is an essential research activity. A CellTox Green Cytotoxicity Assay to monitor cytotoxicity in real time of continues cell culture during 40 hours of the compound treatment was used to screen Tox21 10K library compounds in Hek293 cells. CellTox Green Cytotoxicity Assay is a nonlytic, homogeneous, biofluorescent method to measure cytotoxicity in cell culture after experimental manipulation. The assay system uses a proprietary asymmetric cyanine dye that is excluded from viable cells but preferentially stains the dead cell's DNA. […] Viable cells produce no appreciable increases in fluorescence. Therefore, the fluorescence signal produced by the binding interaction with dead cell DNA is proportional to cytotoxicity.
The mixture of Hek293 cell suspension and reagents were dispensed at 600cells/6 ul/well in 1536-well tissue culture treated black solid bottom plates using a Multidrop dispenser. After the assay plates were incubated at a 37 C/5% CO2 incubator for 5 hours, 23 nL of compounds dissolved in DMSO, positive and negative controls was transferred to the assay plate by a pintool work station. The plates were incubated at 37 C for 40 hours. The fluorescence intensity were measured at 0h, 8h, 16h, 24h, 32h and 40h time points using ViewLux plate reader during compound treatment.
On the % scale 0 is the no-effect control and ±100 the full control effect; potency means the concentration at half of the fitted maximal effect.

| SMILES | activity change | Potency |
| --- | --- | --- |
| C=CCOC(=O)COCCC(C)C | -16.3% | – |
| O=C1[C@@H]2[C@H]3CC[C@H](C3)[C@@H]2C(=O)N1CCCCN1CCN(c2ncccn2)CC1 | -8.02% [at 35.3 µM, hits give high values] | – |
| O=C(Nc1ccc(C(=O)O)c(O)c1)c1ccccc1 | -1.64% [at 35.3 µM, hits give high values] | – |
| CCCCCCCC/C=C\CCCCCCCC(=O)OCCO | -0.919% | – |
| CC(C)(C)S | -1.84% | – |
| C=CC(=O)NC(C)C | -0.627% | – |
| CC1C(C)(C)C2=C(C(=O)CCC2)C1(C)C (stereo not given) | 18.5% | – |
| COc1ccc(C2C(=O)c3ccccc3C2=O)cc1 | -7.16% [at 35.3 µM, hits give high values] | – |
| Nc1ccc(NC(=O)c2ccc(N)cc2)cc1 | -13.7% | – |
| Cc1ccc(N(CCO)CCO)cc1 | 1.41% | – |
| Oc1ccc2c(c1)Cc1ccccc1-2 | 28% | – |
| CCCCCCCCCCCSCC(=O)O | 2.94% | – |
| CC(=O)Oc1cccc(O)c1 | 3.66% [at 35.3 µM, hits give high values] | – |
| CC(=O)C(=O)CC(C)C | -7.44% | – |
| ClC1=C(Cl)C1(Cl)Cl | -8.52% | – |
| CCCCCc1ccco1 | 5.95% [at 35.3 µM, hits give high values] | – |
| Cc1ccc2c(c1[N+](=O)[O-])C(=O)c1ccccc1C2=O | 2.66% [at 35.3 µM, hits give high values] | – |
| CC1CCC(C(C)CS)CC1S (stereo not given) | – | 43.6 µM (active) |
| O=c1[nH]c2cc(C(F)(F)F)c(N3CCOCC3)cc2n(CP(=O)(O)O)c1=O | -8.52% [at 35.3 µM, hits give high values] | – |
| CC(C)(O)CCc1ccccc1 | 14.3% | – |

| SMILES | activity change | Potency |
| --- | --- | --- |
| Cc1ccc(Cl)cc1N | -1.75% | – |
| CCCCCCCC(=O)OCCCCCC | 14.5% | – |
| CC(C)Cc1ccc(CC(=O)O)cc1 | – | 10.7 µM (active) |
| CCCCOC(=O)CCCCC(=O)OCCCC | 11.1% | – |
| O=C(O)CCS | -5.59% | – |
| CCN(CC)CCOC(=O)C(c1ccccc1)c1ccccc1 | 2.27% [at 35.3 µM, hits give high values] | – |
| CC(C)(O)c1coc(S(=O)(=O)NC(=O)Nc2c3c(cc4c2CCC4)CCC3)c1 | 1.06% | – |
| CC(CCc1ccc(O)cc1)NCCc1ccc(O)c(O)c1 (stereo not given) | -16.3% [at 35.3 µM, hits give high values] | – |
| CCN(CC)CCOc1ccccc1C(=O)CCc1ccccc1 | 7.75% [at 35.3 µM, hits give high values] | – |
| Nc1c(Cl)cc(Cl)cc1[N+](=O)[O-] | 5.79% | – |
| Nc1cccc2c(N)cccc12 | -12.2% | – |
| O=C(O)CNC(=O)c1ccccc1I | -11% [at 35.3 µM, hits give high values] | – |
| O=CNNC=O | 1.19% | – |
| CCCCCCCCCCCCCCCCCC(=O)OCC(CC)CCCC (stereo not given) | -11.1% | – |
| O=C(c1ccccc1)c1ccc(O)cc1 | 24.7% | – |
| Nc1ccc(N=Nc2ccc(N)cc2)cc1 | -17.3% [at 35.3 µM, hits give high values] | – |
| COc1ccc(CCN(C)CCCN2CCc3cc(OC)c(OC)cc3CC2=O)cc1OC | 9.71% [at 35.3 µM, hits give high values] | – |
| CC(C)C(=O)OCCOc1ccccc1 | 8.32% | – |
| CCN(CC)c1cccc(O)c1 | -2.28% | – |
| O=C(C(=O)c1ccco1)c1ccco1 | 18.6% | – |

From PubChem BioAssay (Tox21)
